# Results taken from PubChem BioAssay AID1851 (National Center for Advancing Translational Sciences (NCATS), 2009).
# The campaign covered roughly 16,000 compounds. About 2,600 (16%) were called active. About 20% were inconclusive and are not listed. Calls come from the whole dose curve; as a rule, active = well fitted curve in the direction sought with a large enough effect; inconclusive = small, poorly fitted or top-dose-only effect, or effect the other way; inactive = no such curve, though single readings can be large or run the other way. Not all results are given here.
# Target: Cytochrome P450 2D6 (Homo sapiens) (UniProt P10635)
# Assay: Cytochrome panel assay with activity outcomes
# Conditions: recombinant CYP, pro-luciferin dealkylation, luminescence, p450-cyp2d6; series mostly up to 57.1 µM
# % is set by controls: 0 for no effect and ±100 for the full control effect.
# Sequence of Cytochrome P450 2D6 (Homo sapiens) (P10635 whole entry, looked up): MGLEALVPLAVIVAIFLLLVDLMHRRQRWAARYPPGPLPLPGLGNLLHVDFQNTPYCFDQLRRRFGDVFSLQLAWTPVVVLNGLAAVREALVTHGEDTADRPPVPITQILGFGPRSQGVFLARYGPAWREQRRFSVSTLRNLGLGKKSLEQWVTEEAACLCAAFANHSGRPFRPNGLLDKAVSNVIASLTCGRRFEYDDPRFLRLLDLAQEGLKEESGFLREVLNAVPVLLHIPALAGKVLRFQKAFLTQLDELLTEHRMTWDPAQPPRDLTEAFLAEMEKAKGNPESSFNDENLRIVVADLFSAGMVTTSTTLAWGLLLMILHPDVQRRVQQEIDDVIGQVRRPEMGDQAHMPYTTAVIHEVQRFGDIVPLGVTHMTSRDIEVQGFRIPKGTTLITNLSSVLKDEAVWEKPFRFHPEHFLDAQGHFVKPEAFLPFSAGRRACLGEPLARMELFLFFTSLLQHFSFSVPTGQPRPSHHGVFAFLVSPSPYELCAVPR
Structure (SMILES),"activity, negative = inhibition",AC50
O=C1C2C3C=CC(C3)C2C(=O)N1/N=C/c1cn(Cc2ccc(F)cc2)c2ccccc12 (centres undefined),–,inactive
COC(=O)[C@@H]1C[C@H]1[C@@H](NC(=O)c1cnccn1)c1ccccc1,–,inactive
Cc1cccc(NC(=S)N2CCC(N(C)CC3CCCO3)CC2)c1C (centres undefined),–,inactive
COc1ccccc1CNc1ccnc(-c2ccccc2Cl)n1,–,12.6 µM (active)
CC(=O)[C@H]1CC[C@H]2[C@@H]3C=CC4=CC(=O)CC[C@@]4(C)[C@H]3CC[C@]12C,–,inactive
CCc1ccc(-c2cc(C(=O)NCc3ccco3)c3ccccc3n2)s1,–,inactive
COc1ccc2nc(NC(C)=O)sc2c1,–,inactive
COc1cccc(-c2ccc3ncnc(NCc4cccnc4)c3c2)c1,–,10 µM (active)
CCCCC(=O)NNC(=S)NC(=O)c1cccc([N+](=O)[O-])c1,–,inactive
O=C(c1cccs1)n1nc(-c2ccc(Cl)cc2)nc1NCc1ccco1,–,inactive
O=C(O)CCC(=O)CCC(=O)c1ccccc1,–,inactive
CC(C)[C@H](NC(=O)OC(C)(C)C)[C@@H](O)CC(=O)C(C)(C)C,3.85% [at 11.4 µM] (inactive),–
Clc1ccccc1-c1nc(NCc2cccs2)c2ccccc2n1,–,12.6 µM (active)
CCNc1ncc2nc(-c3cccs3)c(=O)n(C)c2n1,–,inactive
Cn1ccnc1C[C@@](C)(O)c1ccccc1,-12.1% [at 11.4 µM] (inactive),–
Cc1cc(C)c2c(SCc3ccc(Cl)cc3Cl)nc(N)nc2n1,-17.3% [at 11.4 µM] (inactive),–
CCN(CC)C(=O)CSc1nnc(C2CCCCC2)o1,–,inactive
C#CCCCO/N=C1/C[C@@H](O)[C@@H](O)[C@@H]2[C@@H]3C(=O)N(CCC(=O)OCC)C(=O)[C@H]3CC[C@@H]12,-5.32% [at 11.4 µM] (inactive),–
CC(C)Cc1ccc([C@H](C)C(=O)O)cc1,–,inactive
CC(=O)OC[C@@H]1O[C@H](C/C=N\OCC[C@H]2C=C[C@H](OC(C)=O)[C@@H](COC(C)=O)O2)C=C[C@@H]1OC(C)=O,-6.46% [at 11.4 µM] (inactive),–
CC[N+](C)(CC)CCC[n+]1c(-c2ccccc2)c2cc(N)ccc2c2ccc(N)cc21,–,6.31 µM (active)
COCCn1c(=O)c(-c2cccs2)nc2cnc(OC)nc21,–,inactive
c1ccc(CCNc2ccccn2)nc1,-8.12% [at 11.4 µM] (inactive),–
Nc1cc(Cl)ccc1Oc1ccccc1,–,inactive
